Assay results taken from PubChem BioAssay (EPA / NIEHS).
Inconclusive results are not listed. Calls of active or inactive are those of the source. How the source made its calls, unless noted: active means hit-call score of the fitted dose curve at least 0.9, where 1 is the maximum; inactive means score below 0.9.

What was measured:
[1] = biological target: Retinoic acid receptor RXR-alpha (Homo sapiens) (UniProt P19793); test: ATG_RXRa_TRANS: Attagene TRANS-FACTORIAL HepG2 Assay for human Retinoid X Receptor alpha (RXRa) (AID 2283012; active means hit-call score of the fitted dose curve at least 0.9, where 1 is the maximum)
Procedure, shortened: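 Transient transfection of human HepG2 with multiple GAL4-UAS reporter constructs; 24 h compound exposure; total RNA isolated, reverse-transcribed, PCR-amplified, 6-FAM labelled, HpaI-cut, resolved by capillary electrophoresis. Positive-direction fit versus DMSO.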

[2] = biological target: human Thyroid Receptor alpha (THRa1), THRA (gene 7067) (UniProt P10827); test: ATG_THRa1_TRANS: Attagene TRANS-FACTORIAL HepG2 Assay for human Thyroid Receptor alpha (THRa1) (AID 2283014; active means hit-call score of the fitted dose curve at least 0.9, where 1 is the maximum)
Procedure, shortened: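 First, HepG2 cells receive multiple GAL4-UAS reporter units and the chimeric receptor. They are then dosed for 24 h, after which RNA is reverse-transcribed, amplified, labelled, HpaI-cut and sized by capillary electrophoresis; gain relative to DMSO is scored.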

[3] = read-out: E-selectin (Homo sapiens) (UniProt P16581); test: BSK_3C_Eselectin: BioMAP Diversity Plus: 3C Assay for Eselectin Biomarker Activity (AID 2283015); conditions: primary human endothelial cells (HUVEC); actives raise or lower the signal
Procedure, shortened: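 Human vascular endothelium from umbilical vein is exposed to test chemicals for 24 h. E-selectin levels are read by ELISA and compared with DMSO controls.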

[4] = read-out: Interleukin-1 alpha (IL1a), IL1A (gene 3552); test: BSK_BE3C_IL1a: BioMAP Diversity Plus: BE3C Assay for Interleukin-1 alpha (IL1a) Biomarker Activity (AID 2283016); conditions: primary human bronchial epithelial cells; actives raise or lower the signal
Procedure, shortened: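 BE3C primary human bronchial epithelium; cpd 24 h; IL-1a by ELISA; bidirectional fit vs DMSO; parallel SRB (0.1% SRB, 10% TCA fix, 560 nm) for cytotoxicity.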

[5] = read-out: Monocyte Chemoattractant Protein-1 (MCP1), CCL2 (gene 6347); test: BSK_3C_MCP1: BioMAP Diversity Plus: 3C Assay for Monocyte Chemoattractant Protein-1 (MCP1) Biomarker Activity (AID 2283017); conditions: primary human endothelial cells (HUVEC); actives raise or lower the signal
Procedure, shortened: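 Endothelial cells from human umbilical vein are dosed with chemical, cultured 24 h, then assayed for MCP-1 by ELISA; both increases and decreases are modelled against DMSO controls.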

[6] = read-out: Monocyte Chemoattractant Protein-1 (MCP1), CCL2 (gene 6347); test: BSK_4H_MCP1: BioMAP Diversity Plus: 4H Assay for Monocyte Chemoattractant Protein-1 (MCP1) Biomarker Activity (AID 2283018); conditions: primary human endothelial cells (HUVEC); actives raise or lower the signal
Procedure, shortened: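 ELISA read-out of MCP-1 from human vascular endothelial primary cells taken at 24 hours after compound exposure. Activity was fitted in both directions relative to DMSO, which served as negative control.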

[7] = read-out: Human Leukocyte Antigen - DR isotype (HLADR), HLA-DRA (gene 3122); test: BSK_3C_HLADR: BioMAP Diversity Plus: 3C Assay for Human Leukocyte Antigen - DR isotype (HLADR) Biomarker Activity (AID 2283019); conditions: primary human endothelial cells (HUVEC); actives raise or lower the signal
Procedure, shortened: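 Endothelial cells from human umbilical vein are treated with test chemical; after 24 h, HLA-DR levels are measured by ELISA. Data are fitted in both directions using DMSO as the baseline.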

[8] = read-out: Interleukin-8 (IL8), CXCL8 (gene 3576); test: BSK_3C_IL8: BioMAP Diversity Plus: 3C Assay for Interleukin-8 (IL8) Biomarker Activity (AID 2283020); conditions: primary human endothelial cells (HUVEC); actives raise or lower the signal
Procedure, shortened: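 ELISA read-out of IL-8 from human umbilical vein endothelium, measured 24 h after chemical dosing. Activity is expressed relative to DMSO negative control, with both increases and decreases fitted.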

[9] = read-out: Monokine induced gamma interferon (MIG), CXCL9 (gene 4283); test: BSK_3C_MIG: BioMAP Diversity Plus: 3C Assay for Monokine induced gamma interferon (MIG) Biomarker Activity (AID 2283021); conditions: primary human endothelial cells (HUVEC); actives raise or lower the signal;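 on AC50: MIG protein level measured by immunoassay in the treated endothelial cultures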
Procedure, shortened: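 Read-out is ELISA detection of MIG on human umbilical vein endothelial cells, taken 24 h after dosing. Gain or loss of signal was scored relative to DMSO controls using bidirectional curve fitting.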

[10] = biological target: human Vitamin D Receptor (VDR), VDR (gene 7421) (UniProt P11473); test: ATG_VDR_TRANS: Attagene TRANS-FACTORIAL HepG2 Assay for human Vitamin D Receptor (VDR) (AID 2283022; active means hit-call score of the fitted dose curve at least 0.9, where 1 is the maximum)
Procedure, shortened: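 Fluorescence of labelled reporter cDNA fragments, resolved by capillary electrophoresis, gives mRNA induction after 24 h treatment of HepG2 cells carrying transfected Gal4-fusion reporter units. Activity is fitted in the positive direction with DMSO as baseline.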

[11] = BSK_3C_SRB: Viability Assessment in the BioMAP Diversity Plus: 3C Assay (AID 2283023); conditions: primary human endothelial cells (HUVEC);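 further: fitted both ways against DMSO so a hit may be signal rise or drop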
Procedure, shortened: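 Cells were dosed with chemical, cultured 24 h, fixed with 10% TCA, stained with 0.1% SRB and read at 560 nm. Human umbilical vein endothelium was used; DMSO served as negative control and baseline.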

[12] = read-out: Matrix Metallopeptidase 1 (MMP1), MMP1 (gene 4312); test: BSK_BE3C_MMP1: BioMAP Diversity Plus: BE3C Assay for Matrix Metallopeptidase 1 (MMP1) Biomarker Activity (AID 2283024); conditions: primary human bronchial epithelial cells; actives raise or lower the signal
Procedure, shortened: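 Human bronchial epithelial cells (BE3C system) exposed to compound for 24 h; MMP1 then quantified by ELISA. Activity was fitted in both directions relative to DMSO.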

[13] = BSK_3C_Vis: BioMAP Diversity Plus: 3C Assay for Morphology Visualization (AID 2283025); conditions: primary human endothelial cells (HUVEC);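 further: fitted both ways so gain or loss versus DMSO counts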;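 on AC50: light microscopy image of cell morphology used as background control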
Procedure, shortened: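 Chemicals were added to primary human umbilical vein endothelium, cells were incubated 24 h, and morphology was then visualized by light microscopy. Gain or loss of signal was fitted bidirectionally relative to DMSO.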

[14] = read-out: Pselectin, SELP (gene 6403); test: BSK_4H_Pselectin: BioMAP Diversity Plus: 4H Assay for Pselectin Biomarker Activity (AID 2283026); conditions: primary human endothelial cells (HUVEC); actives raise or lower the signal
Procedure, shortened: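 ELISA read-out of P-selectin on human umbilical vein endothelium after 24 h of dosing. Values derive from bidirectional fitting relative to DMSO. Parallel SRB protein staining flagged overt cytotoxicity.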

[15] = BSK_4H_SRB: Viability Assessment in the BioMAP Diversity Plus: 4H Assay (AID 2283027); conditions: primary human endothelial cells (HUVEC);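 further: cells exposed to compound for 24 h before staining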;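 on AC50: curves fitted both ways versus DMSO so AC50 may be loss or gain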
Procedure, shortened: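 Human umbilical vein endothelial cells, 24 h after chemical dosing; total protein measured by 0.1% sulforhodamine B staining after 10% TCA fixation, read at 560 nm. Bidirectional fitting against DMSO.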

[16] = BSK_BE3C_SRB: Viability Assessment in the BioMAP Diversity Plus: BE3C Assay (AID 2283028); conditions: primary human bronchial epithelial cells;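 on AC50: fitted both ways so AC50 may mark signal gain or loss versus DMSO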
Procedure, shortened: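 Overt cytotoxicity was assessed as total protein in confluent human primary bronchial epithelial cultures 24 h after chemical addition, using 0.1% sulforhodamine B staining read at 560 nm.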

[17] = read-out: Thrombomodulin, THBD (gene 7056); test: BSK_3C_Thrombomodulin: BioMAP Diversity Plus: 3C Assay for Thrombomodulin Biomarker Activity (AID 2283029); conditions: primary human endothelial cells (HUVEC); actives raise or lower the signal
Procedure, shortened: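 Read-out is ELISA of thrombomodulin on human umbilical vein endothelium 24 h after chemical dosing. Gain or loss of signal is scored relative to DMSO. Overt cytotoxicity is checked in parallel cultures by sulforhodamine B staining.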

[18] = read-out: Urokinase-type plasminogen activator receptor (uPAR), PLAUR (gene 5329); test: BSK_4H_uPAR: BioMAP Diversity Plus: 4H Assay for Urokinase-type plasminogen activator receptor (uPAR) Biomarker Activity (AID 2283030); conditions: primary human endothelial cells (HUVEC); actives raise or lower the signal
Procedure, shortened: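 Chemicals are dosed onto human vascular endothelial primary cells (umbilical vein). After 24 h, uPAR is read by ELISA. Gain or loss of signal is fitted relative to DMSO.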

[19] = read-out: Vascular endothelial growth factor receptor 2 (Homo sapiens) (UniProt P35968); test: BSK_4H_VEGFRII: BioMAP Diversity Plus: 4H Assay for Vascular endothelial growth factor receptor 2 (VEGFR2) Biomarker Activity (AID 2283031); conditions: primary human endothelial cells (HUVEC); actives raise or lower the signal
Procedure, shortened: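 VEGFRII levels on human vascular endothelial primary cells were determined by ELISA at 24 hours post-dosing, with gain- or loss-of-signal fitted against DMSO controls.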

Measured: AC50

Chain of human Vitamin D Receptor (VDR), VDR (gene 7421) (P11473 whole entry, looked up, the tested form may be a part): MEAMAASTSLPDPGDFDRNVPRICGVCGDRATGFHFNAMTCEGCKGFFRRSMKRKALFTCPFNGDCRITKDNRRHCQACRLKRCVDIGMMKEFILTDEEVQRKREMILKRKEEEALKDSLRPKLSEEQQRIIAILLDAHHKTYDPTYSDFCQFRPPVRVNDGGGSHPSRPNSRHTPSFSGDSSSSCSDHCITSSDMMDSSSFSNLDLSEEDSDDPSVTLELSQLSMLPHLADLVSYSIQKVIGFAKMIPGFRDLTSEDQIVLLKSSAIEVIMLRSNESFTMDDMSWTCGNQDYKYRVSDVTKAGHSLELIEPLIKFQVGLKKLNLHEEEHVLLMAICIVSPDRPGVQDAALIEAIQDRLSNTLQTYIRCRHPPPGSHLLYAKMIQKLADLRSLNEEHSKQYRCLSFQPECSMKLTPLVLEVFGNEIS
Chain of human Thyroid Receptor alpha (THRa1), THRA (gene 7067) (P10827 whole entry, looked up, the tested form may be a part): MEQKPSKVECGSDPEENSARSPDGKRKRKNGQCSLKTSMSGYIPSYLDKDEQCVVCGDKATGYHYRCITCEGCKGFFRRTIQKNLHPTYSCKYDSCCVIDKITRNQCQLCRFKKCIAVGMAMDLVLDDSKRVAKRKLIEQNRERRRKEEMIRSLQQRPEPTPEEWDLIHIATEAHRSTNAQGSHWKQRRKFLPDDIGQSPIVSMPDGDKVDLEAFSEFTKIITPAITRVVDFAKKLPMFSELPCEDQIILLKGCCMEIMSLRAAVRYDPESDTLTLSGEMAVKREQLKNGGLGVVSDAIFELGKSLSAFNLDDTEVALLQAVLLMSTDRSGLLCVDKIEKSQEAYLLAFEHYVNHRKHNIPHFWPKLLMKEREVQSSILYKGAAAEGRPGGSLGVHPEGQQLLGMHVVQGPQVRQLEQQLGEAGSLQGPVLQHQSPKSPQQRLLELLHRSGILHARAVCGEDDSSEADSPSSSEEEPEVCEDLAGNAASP
Chain of Retinoic acid receptor RXR-alpha (Homo sapiens) (P19793 whole entry, looked up, the tested form may be a part): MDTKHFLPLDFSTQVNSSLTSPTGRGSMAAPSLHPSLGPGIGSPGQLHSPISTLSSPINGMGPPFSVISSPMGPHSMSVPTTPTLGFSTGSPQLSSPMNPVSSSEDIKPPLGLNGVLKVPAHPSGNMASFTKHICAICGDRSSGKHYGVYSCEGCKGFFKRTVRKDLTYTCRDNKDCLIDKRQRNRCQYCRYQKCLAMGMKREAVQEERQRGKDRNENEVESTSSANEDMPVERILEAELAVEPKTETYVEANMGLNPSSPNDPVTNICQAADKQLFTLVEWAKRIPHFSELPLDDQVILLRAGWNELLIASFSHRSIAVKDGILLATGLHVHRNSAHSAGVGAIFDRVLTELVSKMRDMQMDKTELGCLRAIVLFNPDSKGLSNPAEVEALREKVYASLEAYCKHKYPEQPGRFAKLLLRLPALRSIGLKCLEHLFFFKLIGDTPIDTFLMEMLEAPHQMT
Chain of E-selectin (Homo sapiens) (P16581 whole entry, looked up): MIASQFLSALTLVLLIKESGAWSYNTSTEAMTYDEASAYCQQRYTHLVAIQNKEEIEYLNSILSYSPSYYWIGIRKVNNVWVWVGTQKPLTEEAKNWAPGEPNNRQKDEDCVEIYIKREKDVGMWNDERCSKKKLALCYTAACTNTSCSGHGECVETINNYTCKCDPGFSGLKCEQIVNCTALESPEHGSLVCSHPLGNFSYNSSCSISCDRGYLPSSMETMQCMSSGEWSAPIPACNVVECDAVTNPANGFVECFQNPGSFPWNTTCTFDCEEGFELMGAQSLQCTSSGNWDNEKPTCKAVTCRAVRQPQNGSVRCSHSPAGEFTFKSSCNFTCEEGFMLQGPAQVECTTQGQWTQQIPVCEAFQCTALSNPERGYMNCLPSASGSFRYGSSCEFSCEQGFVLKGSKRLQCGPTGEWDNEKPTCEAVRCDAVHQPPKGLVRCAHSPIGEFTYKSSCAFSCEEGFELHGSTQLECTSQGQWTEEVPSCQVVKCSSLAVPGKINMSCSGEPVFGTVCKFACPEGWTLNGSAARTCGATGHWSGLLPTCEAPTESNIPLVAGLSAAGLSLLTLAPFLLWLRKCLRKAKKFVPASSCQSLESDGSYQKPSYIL

COc1ccc(CCN2CCC(Nc3nc4ccccc4n3Cc3ccc(F)cc3)CC2)cc1
active: [3] 5 µM | [5] 3.54 µM | [6] 0.992 µM | [7] 6.77 µM | [8] 2.66 µM | [11] 2.41 µM | [13] 0.743 µM | [15] 2.49 µM | [18] 0.992 µM
inactive: all other assays above

CC(O)C1CCCCC1 (centres undefined)
inactive: [1] | [2] | [10]

CCCC[O][Al]([O]CCCC)[O]CCCC
inactive: [1] | [10]

c1ccc2[nH]cnc2c1
inactive: [1] | [2]

C=CCN(CC=C)CC=C
inactive: [1] | [10]

CCCC(C)C(O)CC (centres undefined)
inactive: [1] | [10]

OCCOCCN1CCN(C2=Nc3ccccc3Sc3ccccc32)CC1
inactive: [1] | [2] | [10]

c1ccc2cc(Nc3ccc(Nc4ccc5ccccc5c4)cc3)ccc2c1
active: [4] 0.147 µM | [13] 8.8 µM
not listed: [10]
inactive: all other assays above

CCCCCC(=O)CC
inactive: [1] | [2] | [10]

C[C@H]1O[C@@H](O[C@H]2[C@@H](O)C[C@H](O[C@H]3[C@@H](O)C[C@H](O[C@H]4CC[C@@]5(C)[C@H](CC[C@@H]6[C@@H]5C[C@@H](O)[C@]5(C)[C@@H](C7=CC(=O)OC7)CC[C@]65O)C4)O[C@@H]3C)O[C@@H]2C)C[C@H](O)[C@@H]1O
inactive: [1] | [2] | [10]

CN(C)C(=O)Nc1ccc(Oc2ccc(Cl)cc2)cc1
active: [3] 20 µM | [4] 3.97 µM | [5] 3.97 µM | [6] 12.1 µM
inactive: all other assays above

CC(C)(C)CC(C)(C)c1ccc(OCCOCC[N+](C)(C)Cc2ccccc2)cc1
active: [3] 6.62 µM | [4] 7.26 µM | [5] 5 µM | [6] 3.9 µM | [7] 5 µM | [8] 5 µM | [9] 8.17 µM | [11] 4.62 µM | [12] 6.86 µM | [13] 9.69 µM | [14] 5 µM | [15] 5.82 µM | [16] 8.4 µM | [18] 4.64 µM
inactive: [1] | [2] | [10] | [17]
